Results: PubChem BioAssay AID1434 (Sanford-Burnham Center for Chemical Genomics, 2008)
Out of some 220,000 compounds screened, about 1,600 (0.73%) were called active.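 How the source made its calls: active means mean inhibition across duplicate retests at 20 µM reaching about 50% (limit read from the data); inactive means the rest, inconclusive results apart.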 The list comes from a sample in which actives are over-represented; it also holds similar structures and randomly drawn compounds.

Target: Runt-related transcription factor 1 (Homo sapiens) + Core-binding factor subunit beta (Homo sapiens) (UniProt Q01196+Q13951)
Sequence (Q01196 whole entry, looked up, the tested form may be a part): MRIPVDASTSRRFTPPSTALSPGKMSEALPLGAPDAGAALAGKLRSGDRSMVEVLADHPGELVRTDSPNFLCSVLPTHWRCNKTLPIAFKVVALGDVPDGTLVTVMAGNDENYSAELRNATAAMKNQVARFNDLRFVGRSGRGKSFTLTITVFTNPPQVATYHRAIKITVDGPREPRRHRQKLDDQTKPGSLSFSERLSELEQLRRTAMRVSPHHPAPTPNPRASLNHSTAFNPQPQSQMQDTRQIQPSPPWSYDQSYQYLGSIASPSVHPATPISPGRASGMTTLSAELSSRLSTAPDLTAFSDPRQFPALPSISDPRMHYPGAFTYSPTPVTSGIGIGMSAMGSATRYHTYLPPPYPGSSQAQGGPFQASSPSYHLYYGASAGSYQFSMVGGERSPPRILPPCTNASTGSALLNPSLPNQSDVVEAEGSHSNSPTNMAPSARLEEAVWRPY
Sequence (Q13951 whole entry, looked up, the tested form may be a part): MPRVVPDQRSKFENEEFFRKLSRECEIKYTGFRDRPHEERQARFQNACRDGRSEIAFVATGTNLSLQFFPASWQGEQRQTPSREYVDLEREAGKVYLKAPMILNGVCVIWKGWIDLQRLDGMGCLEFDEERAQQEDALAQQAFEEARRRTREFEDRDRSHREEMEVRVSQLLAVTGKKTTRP
Assay: disruptors of Runt domain/CBFb-SMMHC interaction – biochemical, FRET, Cerulean-Runt, Venus-CBFb-SMMHC, uHTS, primary screen (AID 1434);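 further: 0% = DMSO wells and 100% = wells with excess untagged CBFb-SMMHC; inhibitors lower the FRET ratio by blocking Runt binding to CBFb-SMMHC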
Settings: Cerulean-Runt/Venus-CBFb-SMMHC FRET ratio 530/480, 1 h, at 20 µM, stronger effect = higher value

| Structure (SMILES) | inhibition | inhibition (retest duplicate average) [%] |
| --- | --- | --- |
| CC(=O)COc1ccc2c(-c3ccccc3)cc(=O)oc2c1 | 3.8% (inactive) | – |
| CCOc1ccc2nc(N3CCCN(C(=O)Nc4ccccc4C)CC3)c(C#N)cc2c1 | 61.6% (active) | 71.5 |
| O=C(c1ccc(C(F)(F)F)cc1)C1CCCN(C(=O)c2csnn2)C1 (stereo unspecified) | 5.6% (inactive) | – |
| C=CCn1c(COc2ccccc2)nnc1SCC(=O)NCC(=O)OCC | 0.8% (inactive) | – |
| O=C(CSc1nc(O)c(Cc2ccccc2)c(=O)[nH]1)Nc1nc2c(s1)CCCC2 | 2.5% (inactive) | – |
| CCOC(=O)Cc1csc(NC(=O)COc2ccc3c(C)cc(=O)oc3c2)n1 | -11.5% (inactive) | – |
| Cc1ccc2nc(NCCCNC(=O)c3cnccn3)c(C#N)cc2c1 | 32% (inactive) | – |
| CCOc1ccccc1C1C(C(=O)OC)=CN(C)C=C1C(=O)OC | 42% (inactive) | – |
| CCCNC(=O)c1c(N)n(-c2ccc(S(N)(=O)=O)cc2)c2nc3ccccc3nc12 | 80.5% (active) | 104 |
| Cc1ccc(S(=O)(=O)Nc2ccc3ncccc3c2)cc1 | -1.3% (inactive) | – |
| COc1ccc(C2C(C#N)=C(N)Oc3cc(N)ccc32)cc1OC (stereo unspecified) | 102% (active) | 108 |
| Nc1cccc(-c2cc(-c3ccccc3)nc(-c3cccc(N)c3)n2)c1 | 1.4% (inactive) | – |
| CC(=O)Nc1cc2ccc(OC(C)=O)cc2oc1=O | 58.6% (active) | 119 |
| CC(Sc1nc2ccccc2c(=O)n1Cc1ccco1)C(=O)c1ccccc1 (stereo unspecified) | 2.5% (inactive) | – |
| CCCCNC(=O)CCNC(=O)c1ccc(C(C)(C)C)cc1 | -0.2% (inactive) | – |
| COc1cc(COCC(O)CN2CCN(Cc3ccc4c(c3)OCO4)CC2)cc(OC)c1OC (stereo unspecified) | 1.8% (inactive) | – |
| CCOC(=O)c1c(Cc2ccc(Cl)cc2)c[nH]c1C | -2.1% (inactive) | – |
| CC1CC(C)CN(S(=O)(=O)c2cccc(C(=O)N3C(=O)c4cccc(N)c4C3=O)c2)C1 (stereo unspecified) | 61.6% (active) | 72.9 |
| CC(=O)Nc1cccc([N+](=O)[O-])c1 | 0.2% (inactive) | – |
| Cc1ccccc1NC(=S)Nc1cccc([N+](=O)[O-])c1 | 5.7% (inactive) | – |
| CN1CCN(S(=O)(=O)c2cccc(C(=O)O)c2)CC1 | -1.8% (inactive) | – |
| COc1ccc2nc(N3CCCC(O)C3)c(C#N)cc2c1 (stereo unspecified) | 65% (active) | 72.9 |
| CCOC(=O)c1c(NC(=O)NC(C)(C)C)sc2c1CCN(C)C2 | 10.7% (inactive) | – |
| O=C1CC2(CC(c3ccc(Cl)cc3)=NO2)C(=O)N1c1ccccc1 (stereo unspecified) | 2.6% (inactive) | – |
| CSCCC(Nc1ccc(S(=O)(=O)N2CCOCC2)cc1[N+](=O)[O-])C(=O)OCC(=O)N(C(C)C)C(C)C (stereo unspecified) | -4.8% (inactive) | – |
